{"source": "paper PMC7862700", "about": "“An all-to-all approach to the identification of sequence-specific readers for epigenetic DNA modifications on cytosine”", "test_in_all_cases": "DAPPL (digital affinity profiling via proximity ligation, sequencing); 10 mM Tris-HCl pH 7.5, 50 mM NaCl, 1 mM DTT, 4% glycerol, room temperature, 30 min; GST-TFs on glutathione beads, 16-mer random dsDNA library, 0.1% formaldehyde crosslink after washing; high values mean tight binding", "details_in_all_cases": "protein: recombinant; tags: N-terminal GST; dsDNA, one strand shown", "key": {"ELK3": {"molecular_target": "T1, ELK3 (Homo sapiens, UniProt P41970 1-407)", "T1 sequence": "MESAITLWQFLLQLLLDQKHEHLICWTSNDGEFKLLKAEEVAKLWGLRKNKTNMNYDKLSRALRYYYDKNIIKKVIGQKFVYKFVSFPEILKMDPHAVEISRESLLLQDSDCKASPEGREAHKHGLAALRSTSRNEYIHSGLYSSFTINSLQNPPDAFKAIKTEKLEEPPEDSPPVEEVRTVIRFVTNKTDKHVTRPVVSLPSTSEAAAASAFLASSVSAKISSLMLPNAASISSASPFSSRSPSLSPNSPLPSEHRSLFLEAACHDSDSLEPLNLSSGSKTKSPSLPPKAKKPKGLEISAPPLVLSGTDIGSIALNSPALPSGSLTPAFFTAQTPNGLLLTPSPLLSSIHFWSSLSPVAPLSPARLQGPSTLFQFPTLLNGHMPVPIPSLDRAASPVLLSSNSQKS", "summary_of_the_method": "(§1)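 Human transcription factors fused to GST were expressed in yeast, captured on glutathione beads, given DNA barcodes and pooled with a GST-only negative control. Pools were incubated with 200 nmole of a 16-mer random double-stranded DNA library in Tris/NaCl/DTT/glycerol buffer at room temperature for 30 min. They were then washed, crosslinked with 0.1% formaldehyde, proximity-ligated (BsaI/T4 ligase, 1 h, 37 °C), PCR-amplified and sequenced on an Illumina NextSeq500. Binding signal is each 6-mer's read frequency for a factor divided by its frequency for the GST control.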"}, "ERF": {"molecular_target": "T2, ERF (Homo sapiens, UniProt P50548 1-548)", "T2 sequence": "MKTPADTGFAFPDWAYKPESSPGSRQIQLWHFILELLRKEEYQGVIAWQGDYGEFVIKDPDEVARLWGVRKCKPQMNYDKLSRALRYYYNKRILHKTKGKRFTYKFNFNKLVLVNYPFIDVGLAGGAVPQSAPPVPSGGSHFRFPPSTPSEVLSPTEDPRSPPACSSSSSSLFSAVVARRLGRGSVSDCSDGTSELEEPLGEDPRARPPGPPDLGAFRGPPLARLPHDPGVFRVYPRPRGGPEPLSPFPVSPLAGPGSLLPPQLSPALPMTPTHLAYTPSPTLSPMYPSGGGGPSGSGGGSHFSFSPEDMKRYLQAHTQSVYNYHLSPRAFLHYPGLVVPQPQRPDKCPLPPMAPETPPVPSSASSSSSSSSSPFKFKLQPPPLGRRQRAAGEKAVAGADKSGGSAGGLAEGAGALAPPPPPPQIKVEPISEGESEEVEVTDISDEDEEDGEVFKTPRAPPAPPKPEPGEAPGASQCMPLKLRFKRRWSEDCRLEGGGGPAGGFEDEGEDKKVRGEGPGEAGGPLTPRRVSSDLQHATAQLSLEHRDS", "summary_of_the_method": "as §1"}, "ETV6": {"molecular_target": "ETV6 (Homo sapiens, UniProt P41212 1-452)", "sequence (P41212 whole entry)": "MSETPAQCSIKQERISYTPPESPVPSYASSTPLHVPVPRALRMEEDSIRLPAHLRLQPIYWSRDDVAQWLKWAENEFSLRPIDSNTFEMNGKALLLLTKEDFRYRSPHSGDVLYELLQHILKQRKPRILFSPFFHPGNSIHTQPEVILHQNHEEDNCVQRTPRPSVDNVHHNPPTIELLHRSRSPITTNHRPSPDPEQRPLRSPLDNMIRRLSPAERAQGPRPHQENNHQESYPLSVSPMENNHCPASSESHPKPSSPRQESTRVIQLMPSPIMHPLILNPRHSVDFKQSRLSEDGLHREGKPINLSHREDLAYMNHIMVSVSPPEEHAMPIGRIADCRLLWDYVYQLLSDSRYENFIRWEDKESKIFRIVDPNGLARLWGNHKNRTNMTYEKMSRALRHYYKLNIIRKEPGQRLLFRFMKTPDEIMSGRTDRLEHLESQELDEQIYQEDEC", "summary_of_the_method": "as §1"}, "ETV3L": {"molecular_target": "T3, ETV3L (Homo sapiens, UniProt Q6ZN32 1-361)", "T3 sequence": "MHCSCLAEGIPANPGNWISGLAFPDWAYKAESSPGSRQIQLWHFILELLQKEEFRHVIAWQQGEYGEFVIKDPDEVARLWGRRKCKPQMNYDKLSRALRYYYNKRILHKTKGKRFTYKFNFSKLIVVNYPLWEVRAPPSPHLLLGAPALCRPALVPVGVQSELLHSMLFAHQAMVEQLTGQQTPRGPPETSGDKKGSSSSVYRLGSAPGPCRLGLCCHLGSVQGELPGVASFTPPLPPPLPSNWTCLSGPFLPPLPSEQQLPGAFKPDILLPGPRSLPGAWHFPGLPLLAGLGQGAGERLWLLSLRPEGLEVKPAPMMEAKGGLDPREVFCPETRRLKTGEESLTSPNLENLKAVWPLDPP", "summary_of_the_method": "as §1"}, "ERG": {"molecular_target": "T4, ERG (Homo sapiens, UniProt P11308 1-479)", "T4 sequence": "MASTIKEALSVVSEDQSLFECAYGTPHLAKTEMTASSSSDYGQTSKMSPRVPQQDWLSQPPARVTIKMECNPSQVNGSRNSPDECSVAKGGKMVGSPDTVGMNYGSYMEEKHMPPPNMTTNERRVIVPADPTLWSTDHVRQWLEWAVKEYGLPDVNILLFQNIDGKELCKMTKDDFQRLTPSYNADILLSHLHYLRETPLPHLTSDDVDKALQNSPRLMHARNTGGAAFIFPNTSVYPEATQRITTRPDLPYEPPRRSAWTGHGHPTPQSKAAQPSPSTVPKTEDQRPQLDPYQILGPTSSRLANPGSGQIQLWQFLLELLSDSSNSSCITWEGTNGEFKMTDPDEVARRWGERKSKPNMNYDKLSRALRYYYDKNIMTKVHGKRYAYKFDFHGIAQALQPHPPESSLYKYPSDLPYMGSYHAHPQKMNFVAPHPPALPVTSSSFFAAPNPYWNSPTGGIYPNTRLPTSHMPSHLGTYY", "summary_of_the_method": "as §1"}, "EHF": {"molecular_target": "T5, EHF (Homo sapiens, UniProt Q9NZC4 1-300)", "T5 sequence": "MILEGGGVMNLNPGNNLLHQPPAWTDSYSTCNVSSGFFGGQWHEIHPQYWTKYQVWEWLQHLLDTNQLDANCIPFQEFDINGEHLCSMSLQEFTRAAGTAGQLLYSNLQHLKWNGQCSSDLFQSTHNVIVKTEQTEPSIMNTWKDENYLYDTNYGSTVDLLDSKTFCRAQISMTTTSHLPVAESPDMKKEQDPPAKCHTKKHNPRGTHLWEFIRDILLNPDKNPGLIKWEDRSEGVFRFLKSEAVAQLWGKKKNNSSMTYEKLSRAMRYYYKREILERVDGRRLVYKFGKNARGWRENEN", "summary_of_the_method": "as §1"}, "SPIB": {"molecular_target": "SPIB (Homo sapiens, UniProt Q01892 1-262)", "sequence (Q01892 whole entry)": "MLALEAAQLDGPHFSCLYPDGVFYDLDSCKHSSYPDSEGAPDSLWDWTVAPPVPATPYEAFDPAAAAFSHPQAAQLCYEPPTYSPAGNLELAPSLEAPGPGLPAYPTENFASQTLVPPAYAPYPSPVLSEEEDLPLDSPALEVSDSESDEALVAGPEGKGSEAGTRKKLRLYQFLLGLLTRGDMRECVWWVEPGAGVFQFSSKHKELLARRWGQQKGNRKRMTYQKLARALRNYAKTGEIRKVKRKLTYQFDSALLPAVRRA", "summary_of_the_method": "as §1"}, "ETV7": {"molecular_target": "T6, ETV7 (Homo sapiens, UniProt Q9Y603 1-341)", "T6 sequence": "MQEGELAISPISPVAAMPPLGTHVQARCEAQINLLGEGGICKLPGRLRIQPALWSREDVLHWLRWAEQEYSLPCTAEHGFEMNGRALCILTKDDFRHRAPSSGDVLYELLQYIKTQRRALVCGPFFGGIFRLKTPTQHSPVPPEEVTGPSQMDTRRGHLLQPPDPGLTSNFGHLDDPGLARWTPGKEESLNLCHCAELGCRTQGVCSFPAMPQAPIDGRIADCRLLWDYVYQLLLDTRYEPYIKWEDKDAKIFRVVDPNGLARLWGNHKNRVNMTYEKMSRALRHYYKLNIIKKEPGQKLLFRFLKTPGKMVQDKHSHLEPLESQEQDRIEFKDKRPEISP", "summary_of_the_method": "as §1"}, "ETV3": {"molecular_target": "T7, ETV3 (Homo sapiens, UniProt P41162-2 1-143)", "T7 sequence": "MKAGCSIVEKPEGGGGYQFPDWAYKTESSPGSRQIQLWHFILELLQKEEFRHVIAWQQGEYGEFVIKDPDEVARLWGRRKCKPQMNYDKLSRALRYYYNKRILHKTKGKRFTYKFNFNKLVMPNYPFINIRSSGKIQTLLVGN", "summary_of_the_method": "as §1"}, "ETV1": {"molecular_target": "ETV1 (Homo sapiens, UniProt P50549 1-477)", "sequence (P50549 whole entry)": "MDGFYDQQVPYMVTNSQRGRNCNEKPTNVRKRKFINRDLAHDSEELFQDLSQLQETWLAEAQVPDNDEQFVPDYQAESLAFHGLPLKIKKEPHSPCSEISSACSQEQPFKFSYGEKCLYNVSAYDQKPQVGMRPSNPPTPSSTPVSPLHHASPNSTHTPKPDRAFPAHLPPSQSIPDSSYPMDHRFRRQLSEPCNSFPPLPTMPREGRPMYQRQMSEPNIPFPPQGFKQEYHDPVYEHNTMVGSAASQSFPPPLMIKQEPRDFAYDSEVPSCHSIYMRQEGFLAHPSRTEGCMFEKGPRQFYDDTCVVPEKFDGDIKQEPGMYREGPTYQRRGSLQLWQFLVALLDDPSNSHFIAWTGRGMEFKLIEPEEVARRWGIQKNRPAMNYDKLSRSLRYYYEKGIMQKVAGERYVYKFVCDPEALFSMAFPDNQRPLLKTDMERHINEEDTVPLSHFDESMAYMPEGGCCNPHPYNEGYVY", "summary_of_the_method": "as §1"}, "GABPA": {"molecular_target": "T8, GABPA (Homo sapiens, UniProt Q06546 1-454)", "T8 sequence": "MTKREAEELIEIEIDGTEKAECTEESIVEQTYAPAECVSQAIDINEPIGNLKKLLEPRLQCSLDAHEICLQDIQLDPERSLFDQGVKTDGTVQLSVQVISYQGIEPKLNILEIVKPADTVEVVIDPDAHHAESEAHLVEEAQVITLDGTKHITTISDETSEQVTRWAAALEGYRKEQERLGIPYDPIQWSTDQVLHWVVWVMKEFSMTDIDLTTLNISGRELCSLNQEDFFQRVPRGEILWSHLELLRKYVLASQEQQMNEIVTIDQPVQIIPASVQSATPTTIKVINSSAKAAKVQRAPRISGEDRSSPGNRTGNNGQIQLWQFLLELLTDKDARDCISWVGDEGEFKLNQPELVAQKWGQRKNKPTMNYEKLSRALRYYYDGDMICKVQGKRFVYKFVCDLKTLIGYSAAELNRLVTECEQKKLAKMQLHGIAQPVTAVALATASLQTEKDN", "summary_of_the_method": "as §1"}, "ELF1": {"molecular_target": "ELF1 (Homo sapiens, UniProt P32519 1-619)", "sequence (P32519 whole entry)": "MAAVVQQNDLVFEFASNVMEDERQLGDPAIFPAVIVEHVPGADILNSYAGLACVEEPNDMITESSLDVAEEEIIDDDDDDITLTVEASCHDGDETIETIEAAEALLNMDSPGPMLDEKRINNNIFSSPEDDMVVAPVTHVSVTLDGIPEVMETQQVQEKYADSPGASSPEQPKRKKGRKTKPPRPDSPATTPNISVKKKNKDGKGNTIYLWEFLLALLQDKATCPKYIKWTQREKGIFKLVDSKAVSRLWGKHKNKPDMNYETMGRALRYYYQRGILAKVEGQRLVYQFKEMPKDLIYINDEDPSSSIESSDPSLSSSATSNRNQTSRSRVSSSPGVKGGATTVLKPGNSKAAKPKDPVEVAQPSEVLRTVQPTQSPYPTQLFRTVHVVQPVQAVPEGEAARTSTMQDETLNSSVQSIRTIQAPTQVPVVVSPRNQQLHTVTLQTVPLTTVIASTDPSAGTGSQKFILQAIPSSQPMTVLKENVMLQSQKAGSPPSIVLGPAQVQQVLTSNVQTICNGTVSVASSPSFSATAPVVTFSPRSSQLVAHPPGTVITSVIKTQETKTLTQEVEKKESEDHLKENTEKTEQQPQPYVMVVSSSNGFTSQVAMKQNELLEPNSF", "summary_of_the_method": "as §1"}, "FEV": {"molecular_target": "T9, FEV (Homo sapiens, UniProt Q99581 1-238)", "T9 sequence": "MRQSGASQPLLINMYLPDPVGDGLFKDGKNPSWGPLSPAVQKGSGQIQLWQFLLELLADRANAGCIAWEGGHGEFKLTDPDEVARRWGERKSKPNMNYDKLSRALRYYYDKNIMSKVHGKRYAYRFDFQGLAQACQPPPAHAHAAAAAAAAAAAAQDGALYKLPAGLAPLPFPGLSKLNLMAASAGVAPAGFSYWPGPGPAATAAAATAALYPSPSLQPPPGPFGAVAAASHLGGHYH", "summary_of_the_method": "as §1"}, "ETS2": {"molecular_target": "T10, ETS2 (Homo sapiens, UniProt P15036 1-469)", "T10 sequence": "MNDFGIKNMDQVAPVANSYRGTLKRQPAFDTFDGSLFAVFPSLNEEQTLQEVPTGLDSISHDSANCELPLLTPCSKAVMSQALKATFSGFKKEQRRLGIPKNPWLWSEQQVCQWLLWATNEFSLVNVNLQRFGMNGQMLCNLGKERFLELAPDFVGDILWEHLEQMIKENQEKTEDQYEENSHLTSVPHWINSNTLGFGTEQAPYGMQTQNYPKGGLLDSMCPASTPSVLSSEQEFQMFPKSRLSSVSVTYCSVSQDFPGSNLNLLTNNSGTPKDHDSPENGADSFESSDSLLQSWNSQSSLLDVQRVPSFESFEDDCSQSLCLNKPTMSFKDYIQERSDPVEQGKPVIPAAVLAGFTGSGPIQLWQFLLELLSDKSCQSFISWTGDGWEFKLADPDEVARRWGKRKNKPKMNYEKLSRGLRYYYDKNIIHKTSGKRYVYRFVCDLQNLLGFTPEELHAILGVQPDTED", "summary_of_the_method": "as §1"}, "SPDEF": {"molecular_target": "T11, SPDEF (Homo sapiens, UniProt O95238 1-335)", "T11 sequence": "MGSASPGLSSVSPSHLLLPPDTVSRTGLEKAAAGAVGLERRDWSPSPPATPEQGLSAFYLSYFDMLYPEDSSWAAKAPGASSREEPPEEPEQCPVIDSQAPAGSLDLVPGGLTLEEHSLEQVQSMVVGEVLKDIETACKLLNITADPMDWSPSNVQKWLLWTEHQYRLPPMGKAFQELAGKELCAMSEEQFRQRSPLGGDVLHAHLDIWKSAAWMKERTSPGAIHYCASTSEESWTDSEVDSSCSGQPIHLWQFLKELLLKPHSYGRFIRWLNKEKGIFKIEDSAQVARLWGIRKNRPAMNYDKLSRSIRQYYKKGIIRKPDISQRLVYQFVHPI", "summary_of_the_method": "as §1"}}}
{"sequence": "GCGCTA", "values": [{"measurement": "binding signal", "setting": "ELK3", "result": "1.13 fold enrichment (6-mer frequency, TF over GST control)"}, {"measurement": "binding signal", "setting": "ERF", "result": "1.05 fold enrichment (6-mer frequency, TF over GST control)"}, {"measurement": "binding signal", "setting": "ETV6", "result": "1 fold enrichment (6-mer frequency, TF over GST control)"}]}
{"sequence": "GTATAG", "values": [{"measurement": "binding signal", "setting": "ETV3L", "result": "1 fold enrichment (6-mer frequency, TF over GST control)"}]}
{"sequence": "GAACAG", "values": [{"measurement": "binding signal", "setting": "ERG", "result": "1.02 fold enrichment (6-mer frequency, TF over GST control)"}, {"measurement": "binding signal", "setting": "EHF", "result": "1.03 fold enrichment (6-mer frequency, TF over GST control)"}, {"measurement": "binding signal", "setting": "SPIB", "result": "1.03 fold enrichment (6-mer frequency, TF over GST control)"}, {"measurement": "binding signal", "setting": "ETV7", "result": "1 fold enrichment (6-mer frequency, TF over GST control)"}, {"measurement": "binding signal", "setting": "ETV3", "result": "1.05 fold enrichment (6-mer frequency, TF over GST control)"}]}
{"sequence": "GGTGCT", "values": [{"measurement": "binding signal", "setting": "ETV1", "result": "1.08 fold enrichment (6-mer frequency, TF over GST control)"}]}
{"sequence": "AGCACC", "values": [{"measurement": "binding signal", "setting": "ERF", "result": "1.03 fold enrichment (6-mer frequency, TF over GST control)"}, {"measurement": "binding signal", "setting": "ETV3L", "result": "1.04 fold enrichment (6-mer frequency, TF over GST control)"}]}
{"sequence": "GGCCAC", "values": [{"measurement": "binding signal", "setting": "GABPA", "result": "1.02 fold enrichment (6-mer frequency, TF over GST control)"}, {"measurement": "binding signal", "setting": "ELF1", "result": "1.03 fold enrichment (6-mer frequency, TF over GST control)"}, {"measurement": "binding signal", "setting": "EHF", "result": "1.03 fold enrichment (6-mer frequency, TF over GST control)"}, {"measurement": "binding signal", "setting": "FEV", "result": "1.05 fold enrichment (6-mer frequency, TF over GST control)"}, {"measurement": "binding signal", "setting": "ETS2", "result": "1 fold enrichment (6-mer frequency, TF over GST control)"}]}
{"sequence": "CGGAAT", "values": [{"measurement": "binding signal", "setting": "SPDEF", "result": "1 fold enrichment (6-mer frequency, TF over GST control)"}, {"measurement": "binding signal", "setting": "ETV3", "result": "1.02 fold enrichment (6-mer frequency, TF over GST control)"}, {"measurement": "binding signal", "setting": "ETV6", "result": "1.01 fold enrichment (6-mer frequency, TF over GST control)"}]}
{"sequence": "GGGAAG", "values": [{"measurement": "binding signal", "setting": "ETV6", "result": "1.04 fold enrichment (6-mer frequency, TF over GST control)"}]}
